Records with an inconclusive call do not appear. Entries that show only a call come without a potency. Activity calls are given as the source filed them. Calls follow the shape of the dose curve; as a rule, active = well fitted activation curve with a large enough effect; inconclusive = small, poorly fitted or top-dose-only effect; inactive = flat fitted curve, though single readings scatter.
Potency is read from the fitted curve at half-maximal effect.

This assay deals with Pyruvate kinase PKM (Homo sapiens) (UniProt P14618). Kind of assay: Confirmation Concentration-Response Assay for Activators of Human Muscle isoform 2 Pyruvate Kinase: for Probe SAR. Also: nearly all actives have a fitted effect of over 60% in size. Conditions: purified PKM2, ATP generation, Kinase-Glo luminescence; series mostly up to 57.5 µM. The essentials: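 ATP generation was detected by luciferase-coupled luminescence (Kinase-Glo). The reaction ran for 1 hour at room temperature with 0.1 mM ADP, 0.5 mM PEP and 0.1 nM purified hPK-M2 in 50 mM imidazole, pH 7.2, with 7 mM MgCl2. The enzyme was set at intermediate activity so activators could be detected.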
Sequence of Pyruvate kinase PKM (Homo sapiens) (P14618 whole entry, looked up, canonical isoform): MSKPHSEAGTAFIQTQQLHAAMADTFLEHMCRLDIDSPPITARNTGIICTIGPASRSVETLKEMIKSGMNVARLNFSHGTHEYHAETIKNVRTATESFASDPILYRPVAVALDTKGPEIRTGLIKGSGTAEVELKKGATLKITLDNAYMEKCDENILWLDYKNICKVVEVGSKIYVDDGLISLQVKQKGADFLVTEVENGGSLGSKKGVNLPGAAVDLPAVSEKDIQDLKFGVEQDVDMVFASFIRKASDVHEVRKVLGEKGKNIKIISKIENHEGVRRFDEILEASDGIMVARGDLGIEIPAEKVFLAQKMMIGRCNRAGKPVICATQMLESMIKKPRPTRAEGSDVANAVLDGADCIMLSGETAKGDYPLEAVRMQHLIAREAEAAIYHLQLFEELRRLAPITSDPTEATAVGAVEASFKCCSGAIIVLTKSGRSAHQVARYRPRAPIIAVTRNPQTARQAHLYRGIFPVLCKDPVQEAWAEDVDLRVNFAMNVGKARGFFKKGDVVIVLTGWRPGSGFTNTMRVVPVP
As to `Nc1ccccc1OC1=NS(=O)(=O)c2ccccc21`, the Potency entry was “inactive”.

With `COc1ccccc1NS(=O)(=O)c1ccc2c(c1)CCC(=O)N2`, the Potency is 20600 nM (active).

On to `O=C1CCc2cc(S(=O)(=O)Nc3cccc(Cl)c3)ccc2N1`, for which the Potency was 410 nM (active).

For the molecule `Cc1ccc2nc(-c3ccc(C)o3)c(Nc3ccccc3)n2c1`, the Potency entry was “inactive”.

Take `COc1cc(F)c(S(=O)(=O)N2CCN(S(=O)(=O)c3cccc(NC(C)=O)c3)CC2)c(F)c1`: the Potency was 3260 nM (active).

As to `Cc1ccn2c(NCc3ccco3)c(-c3ccccc3)nc2c1`, the Potency entry was “inactive”.

For `O=S1(=O)N=C(Oc2cccc3ccccc23)c2ccccc21`, the Potency entry is “inactive”.

For the molecule `Cc1ccc(NS(=O)(=O)c2cc3c(cc2F)NC(=O)CC3)cc1C`, the Potency was 730 nM (active).

`O=C1c2ccccc2C(=O)N1Cc1cccnc1`: the Potency result was “inactive”.

Take `O=C1CCc2cc(S(=O)(=O)Nc3ccc4ncccc4c3)ccc2N1`: the Potency result is “inactive”.

For the molecule `O=C1CCc2cc([S+](=O)([O-])NC3CCOCC3)ccc2N1`, the Potency result was “inactive”.

Take `O=C1c2ccccc2C(=O)N1c1cccc(=O)[nH]1`: the Potency result was “inactive”.

As for `Cc1ccc(NS(=O)(=O)c2ccc3c(c2)CCC(C)(C)O3)cc1C`, the Potency entry was “inactive”.

For the molecule `CC(=O)Nc1ccccc1OC1=N[S+](=O)([O-])c2ccccc21`, the Potency result is “inactive”.

Consider `Cc1cc2c(s1)c1cnn(Cc3c(Cl)ccc(C)c3F)c(=O)c1n2C`, for which the Potency was 1260 nM (active).

Regarding `Cc1cccc(NS(=O)(=O)c2ccc3c(c2)CCC(=O)N3)c1`, the Potency is 1830 nM (active).

`O=S1(=O)N=C(Oc2ccc(C(F)(F)F)cc2)c2ccccc21`: the Potency entry is “inactive”.

For `O=C1c2ccccc2C(=O)N1c1ccc(Cl)cc1`, the Potency entry is “inactive”.

For the origin of these results see PubChem BioAssay AID2533 (National Center for Advancing Translational Sciences (NCATS), 2010).
